{
  "source": "PubChem BioAssay AID1645849",
  "about": "(National Center for Advancing Translational Sciences (NCATS), 2021)",
  "note": "Records with an inconclusive call do not appear. Calls of active or inactive are those of the source. Calls follow the shape of the dose curve; as a rule, active = well fitted inhibition curve with a large enough effect in the repeat runs; inconclusive = weak or mixed curves; inactive = no such curve, though single readings can be large or run the other way.",
  "data": [
    {"test": "Comparison of Janus kinase inhibitors to block the type I interferon pathway in human skeletal muscle cells: JAK inhibition assay", "conditions": "IFN pathway HiBiT reporter; series mostly up to 45.9 µM; activity change, negative = inhibition: at the top concentration", "source_text": "Assay Submitter: Travis B. Kinder Ph.D.\nNational Center for Advancing Translational Sciences (NCATS)\nThe family of Janus kinases (JAK1, JAK2, JAK3, TYK2) mediate signal transduction from cytokine receptors through phosphorylation and activation of intracellular signaling pathways and transcription factors. Small molecule antagonists of JAKs (jakinibs) have been developed with varying selectivity for the use in malignancies and immune regulation. […] We have assayed a library of 48 jakinibs for their ability to inhibit the JAK1/TYK2-dependent type I interferon (IFN) - major histocompatibility complex (MHC) class I pathway in human skeletal muscle cells genome-engineered to fuse a pro-luminescent HiBiT peptide to endogenous MHC class I.\nThe assay utilized CRISPR/Cas9 genome-engineered immortalized human myoblasts, C25cl48, where a pro-luminescent reporter HiBit was fused to the C-terminus of endogenous MHC class I allele HLA-B*08:01 (HLA-B HiBit myoblasts) (Kinder et al., 2020). HiBit is an 11 amino acid fragment of NanoLuc luminescent reporter (Promega Corporation), and when complexed to the larger LgBit fragment, the reconstituted enzyme produces light in the presence of furimazine substrate. Briefly, HLA-B HiBit myoblasts were plated into 1536-well plates, treated with 4.0 ng/ml human IFN-beta and 48 jakinibs in an 11-point, 1:3 titration with a high final concentration of 46 uM. After 24 hrs of treatment, cells were assayed by Nano-Glo HiBiT Lytic Detection System (Promega) and luminescence measured by a ViewLux 1430 Ultra HTS (Perkin Elmer).\nKinder TB, Dranchak PK, Inglese J. High-Throughput Screening to Identify Inhibitors of the Type I Interferon-Major Histocompatibility Complex Class I Pathway in Skeletal Muscle. ACS Chem Biol. 2020 Jul 17;15(7):1974-1986. doi: 10.1021/acschembio.0c00343\nPROTOCOL TABLE (as described by Inglese et al., 2007)\nSEQUENCE No. (e.g., 1, 2, 3, etc.); PARAMETER (e.g., Cells, Incubation, Reagent, etc.); VALUE; DESCRIPTION\n1a; Cells; 5 uL; Seed 250 cells/well with a Multidrop Combi (Thermo Scientific) into two Greiner 1536 well white/solid bottom, high base, TC plates (789173-F) in 5 ul/well of growth medium (GM) without dexamethasone into columns 1+2\n1b; Cells; 5 uL; Seed 250 cells/well with a Multidrop Combi (Thermo Scientific) into two Greiner 1536 well white/solid bottom, high base, TC plates (789173-F) in 5 ul/well of GM without dexamethasone + 4 ng/ml IFN-beta into columns 3 - 48. Add metal lids with gas-exchange holes\n2; Incubate; 30 min; Incubate at 37C, 5% CO2, 95% RH\n3; Compounds; 23 nl; Transfer DMSO control and library compounds in DMSO with Pin Tool (Wako)\n4; Incubate; 24 hrs; Incubate at 37C, 5% CO2, 95% RH\n5; Dispense; 2.5 ul; Add HiBit lytic reagent with a BioRAPTR FRD (Beckman Coulter)\n6; Incubate; 10 min; Incubate in the dark at ambient temperature for lysis\n7; Detector; 5 sec; Measure luminescence with ViewLux 1430 Ultra HTS (Perkin Elmer). Settings: Exposure = 5 sec, Gain = High, Speed = Slow, Binning = 2X\nNOTES (numbers refer to sequence above)\n1; HLA-B HiBit myoblasts cultured in GM - 4:1 ratio DMEM Glutamax (Thermo Fisher, 10566) : M199 (Thermo Fisher, 11150), 10% FBS (Hyclone Standard), 1% Pen/Strep, 50 ug/ml fetuin, 10 ng/ml hEGF, 1 ng/ml bhFGF, 10 ug/ml insulin, 0.4 ug/ml dexamethasone (supplements from Promocell, C-39360). […] Recombinant human IFN-beta (Peprotech, 300-02BC) was reconstituted in water, diluted in GM, and aliquots stored at -80C until day of use.\n3; Control plate contained DMSO in columns 1 and 4, digitonin (Sigma, D141) cytotoxicity control in DMSO at 20 mM in column 2, and ruxolitinib (Selleckchem, S1378) inhibitor control in DMSO 16-point, 1:2 titration, high concentration = 17 mM in column 3. Digitonin and ruxolitinib stocks were reconstituted at 20 and 50 mM in DMSO and aliquots stored at -20C. Forty-eight compounds were added in an 11-point, 1:3 titration with a high final concentration of 46 uM by Pintool (Wako) from one library plates and one DMSO control plate\n[…]", "values": [
      {"smiles": "Cc1cnc(Nc2cccc(CN3CCOCC3)c2)nc1Nc1cccc(S(=O)(=O)NC(C)(C)C)c1", "Potency": "10 µM (active)"},
      {"smiles": "Fc1cc(-c2cccc3ncc(-c4cnn(C5CCNCC5)c4)nc23)cc(F)c1CN1CCOCC1", "Potency": "17.9 µM (active)"},
      {"smiles": "CN(C)c1ccc(Nc2nc(N)n(C(=O)c3c(F)cccc3F)n2)cc1", "Potency": "6.58 µM (active)"},
      {"smiles": "CCS(=O)(=O)N1CCN(c2ccc(Nc3ncc(C(N)=O)c(NC4CC4)n3)cc2)CC1", "Potency": "0.93 µM (active)"},
      {"smiles": "CN1CCN(c2cccc(Nc3nc4c(-c5ccc(S(C)(=O)=O)cc5)cccn4n3)c2)CC1", "Potency": "3.06 µM (active)"},
      {"smiles": "N#CC[C@H](C1CCCC1)n1cc(-c2ncnc3[nH]ccc23)cn1", "Potency": "0.861 µM (active)"},
      {"smiles": "Cc1cc(Nc2cc(NC(=O)c3c(Cl)cccc3Cl)ccn2)nc(N)n1", "Potency": "2.16 µM (active)"},
      {"smiles": "Cc1oncc1C(=O)Nc1ccc(C(F)(F)F)cc1", "Potency": "17.2 µM (active)"},
      {"smiles": "C[C@@]12O[C@@H](C[C@]1(O)CO)n1c3ccccc3c3c4c(c5c6ccccc6n2c5c31)CNC4=O", "Potency": "0.415 µM (active)"},
      {"smiles": "N#CCC1(n2cc(-c3ncnc4[nH]ccc34)cn2)CN(C2CCN(C(=O)c3ccnc(C(F)(F)F)c3F)CC2)C1", "Potency": "0.861 µM (active)"},
      {"smiles": "CNS(=O)(=O)CC1CCC(N(C)c2ncnc3[nH]ccc23)CC1", "note": "(centres undefined)", "Potency": "4.66 µM (active)"},
      {"smiles": "CC(C)N(CCC(=O)c1ccc2ccccc2c1)Cc1ccccc1", "Potency": "14.2 µM (active)"},
      {"smiles": "Cc1cnc(Nc2ccc(CN3CCOCC3)cc2)nc1Nc1cccc(S(=O)(=O)NC(C)(C)C)c1", "Potency": "5.43 µM (active)"},
      {"smiles": "N#C/C(=C\\c1ccc(O)c(O)c1)C(=O)NCc1ccccc1", "activity change, negative = inhibition": "-0.854% (inactive)"},
      {"smiles": "CCS(=O)(=O)N1CC(CC#N)(n2cc(-c3ncnc4[nH]ccc34)cn2)C1", "Potency": "1.31 µM (active)"},
      {"smiles": "NC(=O)c1cnc2[nH]ccc2c1NC1C2CC3C[C@H]1CC(O)(C3)C2", "note": "(some centres undefined)", "Potency": "1.72 µM (active)"},
      {"smiles": "CC(C)(C)c1nc2c3cc[nH]c(=O)c3c3cc(F)ccc3c2[nH]1", "Potency": "1.26 µM (active)"},
      {"smiles": "Cc1cc(Nc2nc(N[C@@H](C)c3ccc(F)cc3)c(C#N)cc2F)n[nH]1", "Potency": "1.08 µM (active)"},
      {"smiles": "CCC[C@H](NC(=O)/C(C#N)=C/c1cccc(Br)n1)c1ccccc1", "Potency": "7.39 µM (active)"},
      {"smiles": "O=C(Nc1ccnc(NC(=O)C2CC2)c1)c1c(Cl)cccc1Cl", "Potency": "4.48 µM (active)"},
      {"smiles": "O=C(Nc1nc2cccc(-c3ccc(CN4CCS(=O)(=O)CC4)cc3)n2n1)C1CC1", "Potency": "15.3 µM (active)"},
      {"smiles": "[2H]C([2H])([2H])NC(=O)c1nnc(NC(=O)C2CC2)cc1Nc1cccc(-c2ncn(C)n2)c1OC", "Potency": "0.0711 µM (active)"},
      {"smiles": "COc1cc2ncnc(Nc3ccc(O)cc3)c2cc1OC", "activity change, negative = inhibition": "-22.8% (inactive)"},
      {"smiles": "COc1nsc(NC(=O)N2C[C@H]3CC(N(C)c4ncnc5[nH]ccc45)C[C@H]3C2)n1", "note": "(some centres undefined)", "Potency": "0.432 µM (active)"},
      {"smiles": "Cc1cnc(Nc2ccc(N3CCN(C)CC3)cc2)nc1Nc1cccc(S(=O)(=O)NC(C)(C)C)c1", "Potency": "2.43 µM (active)"},
      {"smiles": "CCCS(=O)(=O)NC1CC(N(C)c2ncnc3[nH]ccc23)C1", "note": "(centres undefined)", "Potency": "3.7 µM (active)"},
      {"smiles": "CC[C@@H]1CN(C(=O)NCC(F)(F)F)C[C@@H]1c1cnc2cnc3[nH]ccc3n12", "Potency": "0.33 µM (active)"},
      {"smiles": "Cc1cnc(Nc2ccc(OCCN3CCCC3)cc2)nc1Nc1cccc(S(=O)(=O)NC(C)(C)C)c1", "Potency": "3.56 µM (active)"},
      {"smiles": "C[C@@H]1CCN(C(=O)CC#N)C[C@@H]1N(C)c1ncnc2[nH]ccc12", "Potency": "2.16 µM (active)"},
      {"smiles": "CC[C@@](C)(Nc1ccnc(-c2c[nH]c3ncccc23)n1)C(=O)NCC(F)(F)F", "Potency": "8.29 µM (active)"},
      {"smiles": "Cc1cc(Nc2nc(N[C@@H](C)c3ncc(F)cn3)ncc2Cl)n[nH]1", "Potency": "1.47 µM (active)"},
      {"smiles": "C1=C/COCc2cc(ccc2OCCN2CCCC2)Nc2nccc(n2)-c2cccc(c2)COC/1", "Potency": "2.16 µM (active)"},
      {"smiles": "CC1(C)CN(C(=O)c2ccc(-c3cccc4nc(NC(=O)C5CC5)nn34)cc2)C1", "Potency": "7.67 µM (active)"},
      {"smiles": "CC(=O)Nc1cc(Oc2ccc3c(nc(Nc4ccc(F)cc4F)n3C)c2C)ccn1", "Potency": "0.37 µM (active)"},
      {"smiles": "Cc1cc(Nc2cc(CN3CCOCC3)c3nc(C)c(Cc4ccc(Cl)cc4F)n3n2)n[nH]1", "Potency": "14.2 µM (active)"},
      {"smiles": "NC(=O)c1nc(-c2c(F)cccc2Cl)oc1Nc1ccc(C(=O)N2CCOCC2)cc1", "Potency": "5.23 µM (active)"},
      {"smiles": "Cn1cc(Nc2nccc(N3C[C@H]4CC[C@@H](C3)N4C(=O)[C@@H]3CC3(F)F)n2)cn1", "Potency": "3.56 µM (active)"},
      {"smiles": "C=CC(=O)N1C[C@H](Nc2ncnc3[nH]ccc23)CC[C@@H]1C", "activity change, negative = inhibition": "-26.6% (inactive)"},
      {"smiles": "N#CCNC(=O)c1ccc(-c2ccnc(Nc3ccc(N4CCOCC4)cc3)n2)cc1", "Potency": "4.48 µM (active)"}
    ]}
  ]
}
